Results as given in ChEMBL document CHEMBL3988442, “University of Dundee, Small-Polar-MMV Screening Library” (2021).
For some assays here: Results with a measured potency or affinity are listed apart.

Key:
Parameters in all cases: scale not given: direction of the effect not stated beside the values
[1] = biological target: Protein translocase subunit SecA (Escherichia coli (strain K12)) (UniProt P10408); experiment: Assay to Identify E. coli SecA ATPase Inhibitors; type: functional; conditions: 30 µM
[2] = biological target: T1, Ubiquitin-activating enzyme e1, putative (Leishmania donovani (strain BPK282A1)) (UniProt E9BSI1); experiment: Leishmania donovani Ubiquitin Activating Enzyme (LdE1); type: functional; conditions: 30 µM
T1 sequence (whole entry): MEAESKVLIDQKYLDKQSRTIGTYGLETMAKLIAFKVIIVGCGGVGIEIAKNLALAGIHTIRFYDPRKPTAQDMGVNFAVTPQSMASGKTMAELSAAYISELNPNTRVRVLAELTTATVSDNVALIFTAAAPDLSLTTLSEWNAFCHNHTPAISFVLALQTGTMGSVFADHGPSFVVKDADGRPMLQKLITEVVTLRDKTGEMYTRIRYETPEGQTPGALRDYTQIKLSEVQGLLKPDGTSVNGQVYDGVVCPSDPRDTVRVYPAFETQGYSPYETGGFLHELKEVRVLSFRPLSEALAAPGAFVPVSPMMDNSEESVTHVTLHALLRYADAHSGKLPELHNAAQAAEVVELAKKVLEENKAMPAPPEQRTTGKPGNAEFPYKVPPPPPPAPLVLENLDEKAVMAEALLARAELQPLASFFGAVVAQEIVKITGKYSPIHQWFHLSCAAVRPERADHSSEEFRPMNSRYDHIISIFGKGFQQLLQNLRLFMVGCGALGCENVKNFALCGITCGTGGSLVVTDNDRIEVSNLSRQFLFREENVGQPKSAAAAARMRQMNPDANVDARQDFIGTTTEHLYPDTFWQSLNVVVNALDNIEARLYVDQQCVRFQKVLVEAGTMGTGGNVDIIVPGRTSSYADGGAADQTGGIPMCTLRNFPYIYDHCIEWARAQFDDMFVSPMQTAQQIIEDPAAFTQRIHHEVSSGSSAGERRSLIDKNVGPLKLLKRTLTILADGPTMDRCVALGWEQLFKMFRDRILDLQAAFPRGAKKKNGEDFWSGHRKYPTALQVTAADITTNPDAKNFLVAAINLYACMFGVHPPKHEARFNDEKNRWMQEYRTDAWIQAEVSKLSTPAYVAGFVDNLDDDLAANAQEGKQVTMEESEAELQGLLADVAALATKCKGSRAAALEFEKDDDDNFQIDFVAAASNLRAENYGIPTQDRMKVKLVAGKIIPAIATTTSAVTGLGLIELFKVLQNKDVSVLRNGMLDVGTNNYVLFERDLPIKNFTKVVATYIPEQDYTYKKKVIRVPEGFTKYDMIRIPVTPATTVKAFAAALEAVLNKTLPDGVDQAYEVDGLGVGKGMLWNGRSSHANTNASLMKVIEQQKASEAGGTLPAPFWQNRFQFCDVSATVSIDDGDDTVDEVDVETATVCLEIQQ

[3] = biological target: AMP-activated protein kinase, AMPK (Homo sapiens) (UniProt P54646+O43741+P54619+Q9UGJ0+Q9Y478+Q13131+Q9UGI9); experiment: AMP-dependent Kinase enzyme assay. An in vitro enzyme assay that detects ADP turnover that is directly proportional to AMPK activity. This uses naive AMPK that is activated during the assay with MK-8722; type: functional; conditions: 30 µM
[4] = biological target: Sialic acid-binding Ig-like lectin 9 (Homo sapiens) (UniProt Q9Y336); experiment: Hs-Siglec9 ALPHAscreen SOP 20170721; conditions: 10 µM
Trypanosoma cruzi = experiment: Trypanosoma cruzi phosphomannomutase and mannose-1-phosphate guanylyltransferase assay; type: functional; conditions: 10 µM
[5] = biological target: T2, Arginase-2, mitochondrial (Homo sapiens) (UniProt P78540); experiment: in vitro enzyme assay to detect the production of urea directly proportional to the activity of Arginase II; type: functional; conditions: 33.3 µM; further: in the data most compounds retested in dose-response had high values
T2 sequence (whole entry): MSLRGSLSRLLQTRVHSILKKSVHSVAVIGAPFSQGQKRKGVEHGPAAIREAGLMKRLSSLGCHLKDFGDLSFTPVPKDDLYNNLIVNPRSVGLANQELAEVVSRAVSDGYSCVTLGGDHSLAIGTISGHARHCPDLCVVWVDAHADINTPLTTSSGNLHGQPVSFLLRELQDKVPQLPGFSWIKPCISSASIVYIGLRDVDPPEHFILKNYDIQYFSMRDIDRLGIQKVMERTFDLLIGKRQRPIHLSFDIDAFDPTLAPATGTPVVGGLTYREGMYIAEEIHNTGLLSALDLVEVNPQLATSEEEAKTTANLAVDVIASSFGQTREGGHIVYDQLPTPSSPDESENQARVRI

[6] = biological target: T3, Proteasome subunit beta (Trypanosoma cruzi) (UniProt O96673); experiment: Trypanosoma cruzi proteasome chymotrypsin-like activity (TcProtChymo) assay.; further: in the data most compounds retested in dose-response had high values; type: functional; conditions: 9.37 µM
T3 sequence (whole entry): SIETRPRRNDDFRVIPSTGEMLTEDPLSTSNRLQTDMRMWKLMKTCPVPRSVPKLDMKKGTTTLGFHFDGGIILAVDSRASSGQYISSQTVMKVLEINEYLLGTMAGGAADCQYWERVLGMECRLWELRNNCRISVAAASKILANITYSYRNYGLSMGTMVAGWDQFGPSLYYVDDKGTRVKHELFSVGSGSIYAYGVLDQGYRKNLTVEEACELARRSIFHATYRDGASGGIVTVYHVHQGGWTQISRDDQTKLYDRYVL

Homo sapiens = species: Homo sapiens; experiment: To identify inhibition of the IFN signalling (Jak-Stat) pathway via expression of an eGFP reporter gene under the control of an IFN-stimulated response element (ISRE) containing MxA promoter.; type: functional; conditions: 30 µM
[7] = biological target: T4, Tyrosyl-tRNA synthetase, putative (Trypanosoma cruzi (strain CL Brener)) (UniProt Q4DSP6); experiment: Trypanosoma cruzi tyrosyl tRNA synthetase (TcYRS) _High Tyrosine SOP; type: functional; conditions: 30 µM; further: in the data most compounds retested in dose-response had high values
T4 sequence (whole entry): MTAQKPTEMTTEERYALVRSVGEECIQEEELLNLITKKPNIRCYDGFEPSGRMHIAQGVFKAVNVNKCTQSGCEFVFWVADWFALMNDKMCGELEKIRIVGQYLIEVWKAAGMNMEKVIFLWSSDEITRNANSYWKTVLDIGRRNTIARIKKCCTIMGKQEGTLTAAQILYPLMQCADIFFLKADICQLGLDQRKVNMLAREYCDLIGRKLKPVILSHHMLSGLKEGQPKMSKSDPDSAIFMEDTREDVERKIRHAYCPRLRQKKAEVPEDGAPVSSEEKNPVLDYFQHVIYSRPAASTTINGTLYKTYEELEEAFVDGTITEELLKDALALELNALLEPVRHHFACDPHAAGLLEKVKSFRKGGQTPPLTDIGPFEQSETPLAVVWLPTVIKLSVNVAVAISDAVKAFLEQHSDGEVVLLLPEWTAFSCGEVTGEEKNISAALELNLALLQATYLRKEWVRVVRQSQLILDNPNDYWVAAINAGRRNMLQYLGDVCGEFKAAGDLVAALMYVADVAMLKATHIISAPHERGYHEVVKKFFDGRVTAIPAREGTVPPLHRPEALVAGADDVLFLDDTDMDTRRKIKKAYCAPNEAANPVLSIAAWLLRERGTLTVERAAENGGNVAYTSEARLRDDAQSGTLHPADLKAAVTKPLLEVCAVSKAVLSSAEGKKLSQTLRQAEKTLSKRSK

[8] = biological target: T4, Tyrosyl-tRNA synthetase, putative (Trypanosoma cruzi (strain CL Brener)); experiment: Trypanosoma cruzi tyrosyl tRNA synthetase (TcYRS) SOP; type: functional; conditions: 30 µM
[9] = biological target: Chromo domain-containing protein 1 (Saccharomyces cerevisiae (strain ATCC 204508 / S288c) (Baker's yeast)) (UniProt P32657); experiment: ScCHD-1 Enzyme Inhibition Assay; type: functional; conditions: 30 µM; further: in the data most compounds retested in dose-response had high values
Chromo domain-containing protein 1 (Saccharomyces cerevisiae (strain ATCC 204508 / S288c) (Baker's yeast)), sequence (P32657 whole entry, the tested form may be a part): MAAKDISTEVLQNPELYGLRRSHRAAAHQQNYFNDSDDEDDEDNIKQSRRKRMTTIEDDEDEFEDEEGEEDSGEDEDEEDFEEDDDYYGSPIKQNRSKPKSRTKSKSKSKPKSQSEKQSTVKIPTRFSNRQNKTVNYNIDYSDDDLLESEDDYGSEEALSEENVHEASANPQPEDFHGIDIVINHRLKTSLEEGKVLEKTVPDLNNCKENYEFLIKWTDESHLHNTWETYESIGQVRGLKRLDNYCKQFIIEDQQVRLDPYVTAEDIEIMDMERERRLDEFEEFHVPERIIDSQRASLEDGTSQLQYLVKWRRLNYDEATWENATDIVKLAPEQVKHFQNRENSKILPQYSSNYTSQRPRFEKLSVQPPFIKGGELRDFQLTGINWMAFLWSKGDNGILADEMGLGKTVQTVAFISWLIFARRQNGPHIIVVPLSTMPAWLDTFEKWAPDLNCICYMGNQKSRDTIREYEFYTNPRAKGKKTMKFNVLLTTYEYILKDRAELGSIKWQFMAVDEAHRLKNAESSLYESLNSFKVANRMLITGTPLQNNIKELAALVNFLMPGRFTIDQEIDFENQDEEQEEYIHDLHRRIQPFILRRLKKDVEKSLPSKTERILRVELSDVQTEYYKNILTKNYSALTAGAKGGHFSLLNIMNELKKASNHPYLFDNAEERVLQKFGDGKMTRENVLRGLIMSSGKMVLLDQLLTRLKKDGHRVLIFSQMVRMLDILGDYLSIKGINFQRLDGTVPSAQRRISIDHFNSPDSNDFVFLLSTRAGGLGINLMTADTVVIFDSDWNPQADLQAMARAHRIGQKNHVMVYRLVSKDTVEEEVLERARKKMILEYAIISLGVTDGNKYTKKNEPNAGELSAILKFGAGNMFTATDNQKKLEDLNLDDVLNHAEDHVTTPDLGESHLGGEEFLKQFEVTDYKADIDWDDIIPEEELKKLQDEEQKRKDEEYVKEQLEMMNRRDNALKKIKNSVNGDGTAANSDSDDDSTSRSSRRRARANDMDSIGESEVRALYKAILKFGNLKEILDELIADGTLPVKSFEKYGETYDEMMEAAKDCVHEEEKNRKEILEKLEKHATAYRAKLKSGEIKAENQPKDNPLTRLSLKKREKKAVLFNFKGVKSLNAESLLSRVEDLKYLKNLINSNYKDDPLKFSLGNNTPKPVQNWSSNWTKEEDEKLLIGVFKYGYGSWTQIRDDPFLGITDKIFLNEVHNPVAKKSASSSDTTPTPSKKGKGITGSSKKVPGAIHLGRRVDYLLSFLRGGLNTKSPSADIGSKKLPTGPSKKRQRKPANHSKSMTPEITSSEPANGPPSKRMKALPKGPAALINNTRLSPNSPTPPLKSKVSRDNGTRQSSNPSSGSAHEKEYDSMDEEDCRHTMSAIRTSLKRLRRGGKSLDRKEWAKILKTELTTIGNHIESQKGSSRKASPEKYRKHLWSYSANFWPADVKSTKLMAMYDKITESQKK

Protein translocase subunit SecA (Escherichia coli (strain K12)), sequence (P10408 whole entry): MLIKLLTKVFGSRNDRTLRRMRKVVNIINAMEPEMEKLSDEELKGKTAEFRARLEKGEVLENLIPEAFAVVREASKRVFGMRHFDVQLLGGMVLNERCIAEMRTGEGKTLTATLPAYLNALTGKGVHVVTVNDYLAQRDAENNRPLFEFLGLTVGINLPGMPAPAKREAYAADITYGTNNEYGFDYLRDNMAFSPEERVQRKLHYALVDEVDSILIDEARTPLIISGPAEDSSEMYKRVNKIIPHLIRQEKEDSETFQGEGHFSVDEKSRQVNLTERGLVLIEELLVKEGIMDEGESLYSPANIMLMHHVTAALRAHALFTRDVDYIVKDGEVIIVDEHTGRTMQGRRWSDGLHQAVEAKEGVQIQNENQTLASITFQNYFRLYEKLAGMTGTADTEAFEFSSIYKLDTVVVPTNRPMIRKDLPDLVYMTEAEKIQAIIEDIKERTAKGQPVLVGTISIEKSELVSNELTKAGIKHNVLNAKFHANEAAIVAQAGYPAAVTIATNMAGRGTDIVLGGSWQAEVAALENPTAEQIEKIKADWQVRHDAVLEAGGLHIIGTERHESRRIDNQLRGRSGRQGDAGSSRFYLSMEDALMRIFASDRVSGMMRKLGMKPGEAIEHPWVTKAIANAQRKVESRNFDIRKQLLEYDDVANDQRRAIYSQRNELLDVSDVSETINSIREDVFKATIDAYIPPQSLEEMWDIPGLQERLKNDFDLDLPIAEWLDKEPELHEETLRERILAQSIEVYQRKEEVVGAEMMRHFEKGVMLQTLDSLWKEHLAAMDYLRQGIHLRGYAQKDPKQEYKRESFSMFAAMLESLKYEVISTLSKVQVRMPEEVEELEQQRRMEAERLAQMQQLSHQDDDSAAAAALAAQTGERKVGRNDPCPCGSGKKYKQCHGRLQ
Sialic acid-binding Ig-like lectin 9 (Homo sapiens), sequence (Q9Y336 whole entry): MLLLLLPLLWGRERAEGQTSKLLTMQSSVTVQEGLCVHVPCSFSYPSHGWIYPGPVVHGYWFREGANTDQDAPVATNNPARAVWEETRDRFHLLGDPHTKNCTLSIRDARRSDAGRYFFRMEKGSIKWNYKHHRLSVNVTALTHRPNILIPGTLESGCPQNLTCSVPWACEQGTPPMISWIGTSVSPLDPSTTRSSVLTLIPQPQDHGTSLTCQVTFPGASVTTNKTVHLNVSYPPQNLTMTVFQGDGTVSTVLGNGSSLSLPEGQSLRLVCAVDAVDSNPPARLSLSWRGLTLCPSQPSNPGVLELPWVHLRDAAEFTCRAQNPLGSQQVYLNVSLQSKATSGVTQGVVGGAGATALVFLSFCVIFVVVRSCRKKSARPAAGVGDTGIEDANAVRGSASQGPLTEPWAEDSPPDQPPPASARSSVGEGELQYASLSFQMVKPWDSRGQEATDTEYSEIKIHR

Row | SMILES | Percent Effect [1] [%] | Percent Effect [2] [%] | Percent Effect [3] [%] | Percent Effect [4] [%] | Percent Effect (Trypanosoma cruzi) [%] | Percent Effect [5] [%] | Percent Effect [6] [%] | Percent Effect (Homo sapiens) [%] | Percent Effect [7] [%] | Percent Effect [8] [%] | Percent Effect [9] [%]
1 | CC(C)c1nn(C)c(Cl)c1CNCc1ccc2c(c1)OCCO2 | -4.72 | 10.5 | 2.72 | 8.57 | 3.27 | -5.04 | 2.28 | -34.1 | 5.42 | 16.1 | 0.827
2 | CC(NC(=O)NCCCn1ccnc1)c1ccc2c(c1)CCC(=O)N2 (stereo unspecified) | -5.85 | 22.8 | 0.7 | -8 | 8.4 | -2.66 | 13 | 10.8 | 5.42 | 24.1 | -6.95
3 | CC(=O)c1cc(CN2C[C@H]3CC[C@@H]2CN(S(=O)(=O)N(C)C)C3)cs1 | -5.56 | 15.3 | -10.7 | 36 | 7.68 | 6.18 | 5.96 | 4.65 | 7.37 | 10.3 | -3.04
4 | CC(=O)N1CCN(CC2CCOc3ccccc3C2)CC1 (stereo unspecified) | -5.96 | -1.39 | -8.25 | 5.04 | -5.34 | 0.883 | 14.6 | -1.92 | 1.05 | -7.69 | -1.42
5 | O=C(NS(=O)(=O)c1ccc2c(c1)OCCO2)c1ccc(Br)cc1F | -3.37 | -13.9 | 13.5 | 1.7 | -2.36 | 1.07 | 12 | -21.1 | -13.5 | -15.2 | -10.5
6 | Cc1cc(C)n(C2CCCN(C(=O)c3ccc(NC4CC4)nc3)C2)n1 (stereo unspecified) | -6.18 | 7.79 | 5.88 | 2.52 | -4.6 | 1.05 | 7.52 | 16.1 | 4.76 | 9.41 | -13.5
7 | CCn1cc(NC(=O)NCC(C)O)cn1 (stereo unspecified) | -0.762 | 17.7 | -8.6 | -3.54 | -0.85 | 4.18 | 5.65 | 1.36 | 8.37 | -24.1 | -7.2
8 | c1ccc(-c2ccc3nc(C4CCN(CC5CC5)CC4)nn3c2)cc1 | 4.34 | -5.48 | 2.06 | 4.55 | 0.992 | 3.99 | 6.08 | -16.5 | 4.17 | 3.7 | 0.798
9 | CCc1ccccc1C(=O)N1CCN(S(C)(=O)=O)[C@@H](C)C1 | 2.08 | 2.74 | 0.603 | 7.54 | 5.09 | 3.18 | 8.34 | -4.78 | 1.07 | 0 | -1.37
10 | O=C(NCc1ccco1)c1nn(C2CCS(=O)(=O)C2)c2c1CCCC2 (stereo unspecified) | -5.41 | 21.1 | 7.28 | 5.73 | 3.02 | -3.55 | 13.1 | 4.09 | 0 | 5.2 | -0.898
11 | Cc1ccccc1CNC(=O)Cc1c(C)nc2cc(=O)[nH]n2c1C | -2.72 | 13.2 | -32.1 | 17.4 | 4.13 | -4.21 | 4.18 | 2.25 | 9.31 | 17.1 | -11.1
12 | O=C(CC1CCCC1)N1CCCC(c2n[nH]c3nccnc23)C1 (stereo unspecified) | -2.49 | 6.76 | 20.4 | 3.58 | -2.17 | 7.66 | 11.2 | 13.3 | 3.23 | 16.9 | -9.36
13 | CNC(=O)[C@@]12CCO[C@@H]1CCN(S(=O)(=O)c1cccc(C)c1)C2 | -2.33 | 10.8 | 2.22 | 0.794 | 3.23 | 7.96 | 9.96 | 11.1 | 1.08 | 12.8 | -1.83
14 | COCCN1CCN(CCCS(C)(=O)=O)CC1C (stereo unspecified) | -5.52 | 21.6 | -8.32 | 7.36 | 9.56 | 0.924 | 9.16 | 4.15 | 9.9 | 28.1 | 52
15 | CCn1ccnc1CN1CCN(CCC(=O)NC(C)(C)C)CC1C (stereo unspecified) | -2.88 | 8.11 | -0.327 | 5.56 | 3.71 | 10 | 5.16 | 5.99 | 10.9 | 15.8 | -3.56
16 | CS(=O)(=O)N1CCC(O)(Cn2c(C3CC3)nc3ccccc3c2=O)CC1 | -6.42 | 1.35 | 8 | 2.72 | -4.35 | -0.232 | 5.77 | 11.6 | -1.07 | -3.9 | 7
